Over roughly 140,000 sequences, “enrichment ratio after two sorts for PhoP signalling” has its median near 0; the highest 2% begin near 11. The sample holds the highest values, similar sequences and a random draw of the others, so the mix is not that of the screen. A value given as a limit tells only on which side of the number the result lay.

153 variants from a collection of fitness landscapes (doi:10.1126/science.1257360) can be followed below.

First the molecules themselves.
B1: PhoQ; a variant is named by its letters at X, in order, P23837 (parent)
chain: MKKLLRLFFPLSLRVRFLLATAAVVLVLSLAYGMVALIGYSVSFDKTTFRLLRGESNLFYTLAKWENNKLHVELPENIDKQSPTMTLIYDENGQLLWAQRDVPWLMKMIQPDWLKSNGFHEIEADVNDTSLLLSGDHSIQQQLQEVREDDDDAEMTHSVAVNVYPATSRMPKLTIVVVDTIPVELKSSYMVWSWFIYVLSANLLLVIPLLWVAAWWSLRPIEALAKEVRELEEHNRELLNPATTRELTSLVRNLNRLLKSERERYDKYRTTLTDLTHSLKTPLXXLQXXLRSLRSEKMSVSDAEPVMLEQISRISQQIGYYLHRASMRGGTLLSRELHPVAPLLDNLTSALNKVYQRKGVNISLDISPEISFVGEQNDFVEVMGNVLDNACKYCLEFVEISARQTDEHLYIVVEDDGPGIPLSKREVIFDRGQRVDTLRPGQGVGLAVAREITEQYEGKIVAGESMLGGARMEVIFGRQHSAPKDE

The variants in this experiment derive from B1. Put plainly: enrichment ratio after two sorts for PhoP signalling (ratio (wild type AVST 3.29)); higher = more functional. To be noted: with PhoP (E. coli).
Take RRGY: the enrichment ratio was not above 0.25.
For FMSK, the enrichment ratio was not above 0.25.
Turning to SQLF, the enrichment ratio is 12.6.
On to GYLF, for which the enrichment ratio was not above 0.25.
The figure for DPLF is not above 0.25; for EQLF it is not above 0.25; for GTLF it is 11.4.
To SRLF belongs not above 0.25; to SELF, 13.1; to ATLF, 13.9.
In the case of TTLF, the enrichment ratio amounted to 4.92.
On to AILF, for which the enrichment ratio is 2.9.
Turning to SLLF, the enrichment ratio stood at 0.885.
To YTLF belongs 6.76.
Regarding YMKT, the enrichment ratio was not above 0.25.
For QAAW, the enrichment ratio was not above 0.25.
To WQED belongs not above 0.25; to NQDM, not above 0.25.
With IYQN, the enrichment ratio is not above 0.25.
For DQIN, the enrichment ratio was not above 0.25.
Turning to HPPT, the enrichment ratio is not above 0.25.
To DIGD belongs not above 0.25.
Consider KYSK, for which the enrichment ratio is not above 0.25.
On to SITR, for which the enrichment ratio was 11.4.
For the variant SIMK, the enrichment ratio turned out to be 28.9.
As to SIGR, the enrichment ratio was 1.85.
The figure for SISK is 12.1.
With STMK, the enrichment ratio worked out at 9.3.
For the variant EQMS, the enrichment ratio was not above 0.25.
For the variant SISR, the enrichment ratio was determined as 6.33.
Take NQMS: the enrichment ratio is not above 0.25.
In the case of KYTR, the enrichment ratio was not above 0.25.
SQMK: the enrichment ratio was not above 0.25.
To SQMS belongs 17.9; to DTPY, not above 0.25.
To IRAT belongs not above 0.25; to KYIW, not above 0.25; to VAVA, not above 0.25.
For the variant AHMQ, the enrichment ratio is not above 0.25.
In the case of IGMY, the enrichment ratio was not above 0.25.
Consider KQNT, for which the enrichment ratio is not above 0.25.
Consider QIGW, for which the enrichment ratio is not above 0.25.
SQTA: the enrichment ratio stood at 0.808.
As to SILA, the enrichment ratio stood at 16.9.
Turning to SIGD, the enrichment ratio is 7.24.
Consider SQTI, for which the enrichment ratio came out at 13.3.
KYTS: the enrichment ratio is not above 0.25.
Turning to SIDW, the enrichment ratio is not above 0.25.
Turning to SIFA, the enrichment ratio was not above 0.25.
The figure for KYLA is not above 0.25; for SFTI it is not above 0.25.
As for KYTA, the enrichment ratio was not above 0.25.
SITS: the enrichment ratio came out at 11.6.
Take SITA: the enrichment ratio is 20.
In the case of AKHI, the enrichment ratio was not above 0.25.
On to WPAY, for which the enrichment ratio was not above 0.25.
In the case of GVTN, the enrichment ratio was not above 0.25.
Regarding NYMC, the enrichment ratio was not above 0.25.
As for ICGD, the enrichment ratio is not above 0.25.
With LGEW, the enrichment ratio is not above 0.25.
Turning to SQAN, the enrichment ratio is 6.83.
The figure for EDDL is not above 0.25; for SSLY it is 8.15; for SQTS it is 11.8.
Consider SIMS, for which the enrichment ratio is 12.1.
On to SSWI, for which the enrichment ratio was 2.38.
With SIKQ, the enrichment ratio was not above 0.25.
KSTS: the enrichment ratio is not above 0.25.
As to SSTI, the enrichment ratio turned out to be 13.8.
With FQTS, the enrichment ratio is not above 0.25.
For SISA, the enrichment ratio amounted to 11.9.
Consider KYMS, for which the enrichment ratio is not above 0.25.
To SIYI belongs not above 0.25; to KYSA, not above 0.25.
For DYKN, the enrichment ratio is not above 0.25.
For the variant KNRG, the enrichment ratio is not above 0.25.
For the variant IQKG, the enrichment ratio was not above 0.25.
With SNAN, the enrichment ratio is 6.54.
The figure for EFAY is not above 0.25; for SIWD it is 14; for WIAK it is not above 0.25.
SIAK: the enrichment ratio is 11.2.
As for SILY, the enrichment ratio was not above 0.25.
Take KYAK: the enrichment ratio was not above 0.25.
The figure for KYWD is not above 0.25; for KYTI it is not above 0.25; for IQTC it is not above 0.25.
The figure for SQTC is 20.9; for SPWD it is not above 0.25.
To NQTC belongs not above 0.25; to SITI, 19.7; to ELMG, not above 0.25.
HETM: the enrichment ratio is not above 0.25.
Turning to NFED, the enrichment ratio is not above 0.25.
On to DCAY, for which the enrichment ratio was not above 0.25.
On to KYSH, for which the enrichment ratio was not above 0.25.
For the variant QGAE, the enrichment ratio was not above 0.25.
The figure for FIVP is not above 0.25; for FWLL it is not above 0.25; for PSSI it is not above 0.25.
For the variant QLYR, the enrichment ratio turned out to be 0.63.
The figure for YEWP is not above 0.25.
As for IVFG, the enrichment ratio was not above 0.25.
On to STMS, for which the enrichment ratio worked out at 15.6.
Turning to SPMS, the enrichment ratio is not above 0.25.
As to SWMS, the enrichment ratio is not above 0.25.
For NWMF, the enrichment ratio is not above 0.25.
The figure for AGSQ is 12.9; for TGSQ it is 25.1; for AGGK it is not above 0.25.
In the case of RGSQ, the enrichment ratio was not above 0.25.
The figure for AGSR is not above 0.25.
As for NGSQ, the enrichment ratio is not above 0.25.
The figure for LDTG is not above 0.25; for DEHI it is not above 0.25; for FAGW it is not above 0.25.
As for HEIN, the enrichment ratio was not above 0.25.
For EYTQ, the enrichment ratio is not above 0.25.
As for SQMN, the enrichment ratio turned out to be 25.3.
Consider AQKN, for which the enrichment ratio is not above 0.25.
As for SPMN, the enrichment ratio was not above 0.25.
Take AQMN: the enrichment ratio was found to be 38.4.
For AIMN, the enrichment ratio came out at 5.77.
To STMN belongs 2.85; to YRVY, not above 0.25.
Regarding YKWQ, the enrichment ratio was not above 0.25.
As for AEQV, the enrichment ratio was determined as 12.7.
Consider AEYN, for which the enrichment ratio is not above 0.25.
In the case of AELF, the enrichment ratio is 16.2.
On to APLF, for which the enrichment ratio is not above 0.25.
Consider AILD, for which the enrichment ratio was not above 0.25.
For AEGD, the enrichment ratio came out at 0.253.
For AQQV, the enrichment ratio is not above 0.25.
The figure for AELM is 2.01.
Turning to AEEA, the enrichment ratio was not above 0.25.
AELD: the enrichment ratio is 11.4.
On to AEEN, for which the enrichment ratio is not above 0.25.
Consider AEQN, for which the enrichment ratio was 21.7.
In the case of MEFK, the enrichment ratio turned out to be 1.13.
To WLKT belongs not above 0.25; to LQAS, not above 0.25.
As for AEFP, the enrichment ratio is not above 0.25.
Regarding AHLW, the enrichment ratio was not above 0.25.
For AELS, the enrichment ratio came out at 10.7.
The figure for AEWI is not above 0.25.
AELA: the enrichment ratio came out at 18.7.
AEFS: the enrichment ratio amounted to 19.
The figure for AILW is not above 0.25.
With AELY, the enrichment ratio amounted to 9.13.
The figure for AELW is 11.4; for AEFA it is 0.58.
For AELK, the enrichment ratio worked out at 11.5.
To AEPA belongs not above 0.25.
